MEX-5 binding: MEX-5 zinc finger RNA-binding disruptors – biochemical, C. elegans, fluorescence polarization, MLPCN library, primary screen; MEX-5/FITC-TCR2 RNA binding; active compounds read low; 300,000 compounds, 0.38% hits; Zinc finger protein mex-5 (Caenorhabditis elegans), Q9XUB2; activity score (negative = inhibition of binding), % at 10 µM;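 active = inhibition past about -25% in most replicates, and total fluorescence under double the plate's negative control median, limit read from the data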;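 also: 0% = DMSO and -100% = 5 µM competing unlabeled TCR2 RNA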
PABP polyA inh: PABP poly(A) RNA binding inhibitors, primary screen, biochemical, fluorescence polarization, uHTS. calls only at 35 µM. 290,000 compounds, 1% hits. Polyadenylate-binding protein 1 (Homo sapiens), P11940. AID 2014, 2009;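 also: calls also rest on retests at 20 µM and on dose response follow-up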
EBV gp42 block: Epstein-Barr virus gp42 inhibitors, primary screen, biochemical, uHTS, fluorescence polarization; AID 1085, 2008; 220,000 compounds, 0.42% hits; Fluorescence polarization binding assay, mP read-out; inhibition, % (tested at 21.74 µM); Glycoprotein 42 (Epstein-Barr virus (strain AG876)), Q1HVG2; in the data active = inhibition above about 50%
MLLE-PAM2 inh: inhibitors of PABP1 MLLE–PAM2 peptide binding, primary screen, biochemical, fluorescence polarization, FITC-PAM2, GST-MLLE; Polyadenylate-binding protein 1 (Homo sapiens), P11940; AID 588489, 2011; 360,000 compounds, 0.36% hits; inhibition, % at 20 µM; in the data active = inhibition above about 35%, passing the limit was not always enough;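 also: plate controls were DMSO wells with GST-MLLE for no effect and wells lacking GST-MLLE protein for full effect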
eIF4H inh: human eIF4H binding inhibitors, primary screen, translation initiation inhibitor project, biochemical, uHTS, fluorescence polarization; Eukaryotic translation initiation factor 4H (Homo sapiens), Q15056; eIF4H fluorescence polarization binding assay; inhibition, % at 35 µM; 290,000 compounds, 0.94% hits;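 also: calls also rest on retests at 20 µM and on dose response follow-up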
* = called active by the depositor; i = inactive; x = not tested or not shown; + = active, no number. Shown are actives, neighbours in structure and some others; about 1.8% of the full set was active somewhere. Unless noted, no rule for the calls is given here.

SMILES | MEX-5 binding | PABP polyA inh | EBV gp42 block | MLLE-PAM2 inh | eIF4H inh
Cc1cc(C)c[n+](-c2nc3ccccc3nc2[N-]S(=O)(=O)c2ccc(Br)s2)c1 | -10.1 | i | 65.6* | 38.0 | 130.1
CC(=O)Nc1cc(-c2ccccc2CN(C)C)cn2c(-c3ccc(C(C)=O)cc3)cnc12 | x | x | x | -12.7 | x
COc1ccccc1OCC(=O)Nn1c(=S)[nH]c2ncccc2c1=O | -1.5 | i | -27.8 | 43.7* | -10.5
CCc1nc2ccc(C(=O)Nc3ccc(NC(C)=O)cc3)cc2nc1CC | -2.6 | i | -31.5 | -28.1 | 2.5
O=C1C(CCc2ccccc2)ON=C(c2cnccn2)N1Cc1ccc(F)cc1 (stereo not drawn) | x | x | x | -11.2 | x
Cn1cc(Br)c(C(=O)NC2CCCCCC2)n1 | -4.7 | i | x | 3.9 | 80.0*
CCc1ccc(O)c(N=Cc2ccccc2O)c1 | 0.6 | i | -41.1 | -15.5 | 19.7
NS(=O)(=O)c1ccc(-c2ccc(/C=C3\NC(=S)NC3=O)o2)cc1 | -64.9* | i | x | 11.7 | 78.8*
Cc1cccc(NC(=S)NC(=O)/C=C/c2ccco2)c1 | 4.0 | i | -2.9 | -11.0 | 37.3
COC(=O)CN1C(=O)CSc2ccc(S(=O)(=O)N3CCC(C)CC3)cc21 | x | x | x | -12.7 | x
CC(C)c1ccc(/C=C/C(=O)N2CCCCCC2)cc1 | -3.8 | i | 1.9 | 10.0 | -12.2
O=C(NCc1ccccc1)c1cc(C2COCCN2S(=O)(=O)c2ccccc2)on1 (stereo not drawn) | x | x | x | -5.3 | x
CCc1ccc[n+](-c2[nH]c(=O)sc2/C=N/N=C(\[O-])c2ccncc2)c1 | -3.2 | i | x | 2.6 | -9.3
CCc1nc2ccc(C(=O)NCCOc3ccc(OC)cc3)cn2c1N(CCC(C)C)CCN(C)C | x | x | x | 12.8 | x
CCc1c(O)nc(SCC(=O)Nc2c(C)cccc2C)n(-c2ccc(F)cc2)c1=O | x | x | x | -82.4 | x
C=CCOC(=O)c1cc(-c2ccc(/C=C3\C(=O)NC(=O)C(C#N)=C3C)o2)ccc1Cl | x | + | 57.5* | -12.6 | 70.8*
COc1ccc2c(C(=O)CN3CCN(c4ccccc4)CC3)c[nH]c2c1 | -14.0 | + | -48.6 | -35.7 | 68.9*
O=C(N/N=C/c1sc(N2CCOCC2)nc1-c1ccccc1)c1ccccc1F | -1.2 | i | -2.1 | x | 2.6
O=C1C=CC(=O)c2c(O)c(N3CCN(CCO)CC3)c(Cl)c(O)c21 | x | x | x | 91.3* | x
CC(C)COC(=O)C(C#N)c1nc2ccccc2nc1N1CCN(Cc2ccccc2)CC1 (stereo not drawn) | -7.0 | + | -3.0 | 6.8 | 44.4*
CC(C)(CNC(=O)c1cccc(S(=O)(=O)N2CCCCC2)c1)N1CCOCC1 | x | x | x | -1.5 | x
COC(=O)c1c(-c2ccco2)csc1NC(=O)C1CC=CCC1C(=O)O (stereo not drawn) | 2.4 | + | -16.6 | -9.1 | 84.7*
O=C(COC(=O)C1CCN(S(=O)(=O)c2cc([N+](=O)[O-])ccc2Cl)CC1)Nc1ncc(Cl)cc1Cl | -5.2 | + | -9.9 | -12.4 | 69.7*
COc1ccc(C(=O)NCc2ccc3c(c2)cc(C)n3C)cc1 | 0.1 | i | -9.0 | 51.1* | 49.1
COC(=O)c1ccccc1NCc1cc(=O)oc2cc(O)c(O)cc12 | -28.1* | i | x | 5.7 | 9.1
COc1cc(OC)cc(C(=O)NCc2ccc3c(c2)cc(C)n3C)c1 | 1.2 | i | 9.2 | 78.0 | 69.3
O=C(Nc1cc2nn(-c3ccccc3)nc2cc1Cl)c1ccco1 | 1.4 | + | -2.6 | -16.8 | 27.6*
O=C(O)c1ccc(/C=N/NC(=O)c2ccc3c(c2)OCCO3)cc1 | 0.5 | i | x | 3.6 | -7.2
CCCCNC(=O)C1(C)CCCCCN1Cc1cccc2c(OC)cc(C(=O)OCC)cc12 (stereo not drawn) | x | x | x | 7.3 | x
O=C1OC(Nc2cc(Br)cc3cccnc23)c2ccccc21 (stereo not drawn) | x | + | 2.1 | 8.3 | 65.2*

Source: PubChem
